Cruzain noTriton: cruzain (T. cruzi) inhibition without detergent; purified cruzain, Z-FR-AMC fluorescence, no detergent; 200,000 compounds, 2.3% hits; P25779; Potency, µM, without a hit: max response, negative = inhibition, usual class: inhibitors;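 further: plate controls were enzyme without inhibitor for no effect and buffer without enzyme for full effect; nearly all actives have a fitted effect of over 40% in size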
Target sequence (P25779 123-467 limits assumed): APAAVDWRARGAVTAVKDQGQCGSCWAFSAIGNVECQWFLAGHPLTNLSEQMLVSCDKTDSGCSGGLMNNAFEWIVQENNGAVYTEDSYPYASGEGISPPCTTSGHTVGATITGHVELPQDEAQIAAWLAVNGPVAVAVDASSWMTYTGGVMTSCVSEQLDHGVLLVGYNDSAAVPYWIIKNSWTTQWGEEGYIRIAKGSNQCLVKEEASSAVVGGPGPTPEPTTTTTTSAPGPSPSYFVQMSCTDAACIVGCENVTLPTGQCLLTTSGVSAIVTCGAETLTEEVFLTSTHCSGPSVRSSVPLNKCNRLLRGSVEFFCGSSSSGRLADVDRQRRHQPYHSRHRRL
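Purified cruzain at 1.5 nM, pre-incubated 15 min with compound at room temperature in 100 mM sodium acetate pH 5.5, 5 mM DTT, 0.00005% Triton X-100. Reaction started with 2 uM Z-FR-AMC; AMC fluorescence increase over 60 s gives rate.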
Cruzain Triton: cruzain (T. cruzi) inhibition with detergent; P25779; 200,000 compounds, 0.43% hits; purified cruzain, Z-FR-AMC fluorescence, 0.01% Triton; Potency, µM, inactives show max response, negative = inhibition, most hits filed as inhibitors;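 further: plate controls were neutral wells for no effect and buffer without enzyme for full effect; nearly all actives have a fitted effect of over 40% in size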
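In this qHTS format, compounds are incubated with 1.5 nM cruzain for 15 min at room temperature before 2 uM Z-FR-AMC is added. Release of AMC is followed at 360/450 nm, and progress is taken as the 60 s fluorescence difference.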
An asterisk follows results filed as active; ? = inconclusive; ! = a repeat was not active. Compounds with a hit are over-represented: about 2.6% of the library has one in this group of screens. The call rests on the fitted dose curve; in most records, active means well fitted curve in the direction sought with a large enough effect; inconclusive means small, poorly fitted or top-dose-only effect, or another doubt; inactive means no such curve, though single readings can be large; an effect the other way counts as inactive or inconclusive. Potency means the concentration at half of the fitted maximal effect.

SMILES	Cruzain noTriton	Cruzain Triton
CCNC(=S)NNC(=O)c1cc(-c2ccc(OC)cc2)nc2ccccc12	23.2%	-1.1%
CCOc1ccc(S(=O)(=O)N(C)c2ccc(OCC(=O)Nc3nc(-c4cc(OC)ccc4OC)cs3)cc2)cc1	7.94µM*	-2.4%
COC(=O)c1c(NC(=O)c2c(-c3ccccc3Cl)noc2C)sc2c1CCC2	12.6µM*	-4.6%
O=C1CCCC2=C1C(c1ccc(Br)cc1)c1c([nH]c(=S)[nH]c1=O)N2 (stereo unspecified)	15.8µM*	17.8µM*
COc1cc2oc(=O)cc(-c3ccc(-c4ccc(C#N)cc4)cc3)c2c(OC)c1OC	35.5µM*	0.7%
CC(=O)NCc1nc2cccnc2n1Cc1ccccc1	4.8%	0.2%
COc1cccc(NC(=O)N(Cc2c[nH]c3ccccc23)C2CCCCCC2)c1	-21.5%	-16.7%
COc1ccc(CNc2ccccc2)cc1Br	-9.1%	-5.9%
COC(=O)N[C@@H](/C=C/c1ccccc1)/C(C(=O)OC)=C(\C)NCc1ccccc1	-18.4%	7.7%
Cc1ccc(S(=O)(=O)c2cn(CC(=O)Nc3ccc(F)cc3)c3cc4c(cc3c2=O)OCO4)cc1	-16.1%	-1.9%
Cc1nc(SCc2nc3ccccc3[nH]2)c2oc3ccccc3c2n1	15.8µM*	?
O=C1C2C3C=CC(C2C(=O)N1CN1CCOCC1)C1C2C(=O)N(CN4CCOCC4)C(=O)C2C31 (stereo unspecified)	2.5%	5.5%
CSc1ccc(Cl)c(C(=O)OCC(=O)NCc2ccco2)c1	2.6%	-21.5%
CCc1ccc(NC(=O)C(Cc2ccccc2)NS(=O)(=O)c2ccc3c(c2)c(=O)n(C)c(=O)n3C)cc1 (stereo unspecified)	-11.1%	-1.0%
CCCc1cc(=O)[nH]c(Nc2cc(Cl)cc(Cl)c2)n1	-27.2%	-3.8%
Cc1ccc(-n2c(=O)c3c4c(sc3n(CC(=O)Nc3cccc(Cl)c3)c2=O)CCCCC4)cc1C	-17.4%	-1.1%
Cc1nc(C)c(CCNC(=O)c2ccc(C(F)(F)F)cc2)s1	1.3%	-12.9%
O=C(COC(=O)/C=C/c1cccs1)Nc1nc(-c2ccccc2)cs1	?	-4.5%
C/C(=N\NC(=O)c1ccc([N+](=O)[O-])c(C)c1)c1ccccc1Cl	14.8%	-2.5%
CCc1ccccc1Nc1sc(C(=O)c2ccccc2)c(N)c1S(=O)(=O)c1ccccc1	6.31µM*	-4.1%
Cc1ccc(CNC(=O)Cn2ccn(-c3cccc(Cl)c3)c(=O)c2=O)cc1	-0.2%	-7.1%
c1ccc2[nH]c(CSc3nnc(-c4ccncc4)o3)nc2c1	12.6µM*	-20.0%
COc1nc(OC)nc(N2CCCCCC2)n1	3.6%	-3.9%
Cc1nc(N)sc1-c1csc(NCc2ccccc2)n1	31.6µM*	-15.2%
Cc1cc(C)cc(Nc2nc(-c3ccc(S(=O)(=O)N4CCCC4)cc3)cs2)c1	15.8µM*	-1.7%
SMILES	Cruzain noTriton	Cruzain Triton
O=C(Nc1nc(-c2cc(Cl)sc2Cl)cs1)c1ccc(Br)s1	7.94µM*	-7.1%
COc1cccc([C@@H]2Oc3ccc(Br)cc3C(=O)[C@H]2OC(=O)NS(=O)(=O)c2ccc(F)cc2)c1	-5.0%	0.5%
COc1ccc(-c2nc3scc(CCNS(=O)(=O)c4cccs4)n3n2)cc1	20.6%	1.1%
Cc1cc(C)c(C)c(S(=O)(=O)ON2C(=O)c3ccccc3C2=O)c1C	25.1µM*	20µM*
C/C(=N\Nc1nc(-c2ccccc2)cs1)c1cccs1	7.94µM*	?
CC1Cc2cc(S(=O)(=O)CCC(=O)Nc3ccc(OC(F)(F)F)cc3)ccc2N1C(=O)C1CC1 (stereo unspecified)	?	-9.8%
COc1ccc2c(c1)c1c(c(=O)n(-c3ccc(C)cc3)c(=O)n1CC(=O)Nc1cc(C)ccc1C)n2C	-6.7%	-1.9%
CCc1ccc(NC(=O)CCn2c(=O)oc3ccccc32)cc1	1.26µM*	-0.6%
CC(=O)c1sc(N/N=C\c2ccc(Br)cc2)nc1C	?	-12.5%
CC(=O)c1sc(NC(=O)c2cc(-c3ccccc3)nn2-c2ccccc2)nc1C	-15.8%	-5.9%
CCOc1ccc(C(=O)N2CCc3cc(OC)c(OC)cc3C2COc2ccc3c(C)cc(=O)oc3c2)cc1OCC (stereo unspecified)	22.4%	5.9%
CCOC(=O)c1cc2cc3ccccc3cc2[nH]1	25.1µM*	-5.9%
CCc1nnc2c(NCc3ccc(F)cc3)nc3ccccc3n12	6.4%	3.2%
Cc1ccc2[nH]c(=O)c(CN(Cc3ccccc3)Cc3nnnn3C3CCCC3)cc2c1	11.6%	-11.7%
COc1ccc(CCNC(=O)c2ccc3c(c2)N(Cc2ccc(F)cc2)C(=O)c2ccccc2S3(=O)=O)cc1OC	?	-4.0%
N=C1/C(=C\c2ccc(SCc3ccco3)o2)C(=O)N=C2SC=NN12	?	-19.5%
COc1cccc(C2CC(c3cccs3)=NN2C(=O)CSc2nc3c(cnn3-c3ccc(F)cc3)c(=O)[nH]2)c1OC (stereo unspecified)	?	3.55µM*
CC(=O)NCC(=O)OCC(=O)c1ccccc1	-4.1%	7.4%
CN1/C(=C\C=N\NC(=O)c2ccc(O)cc2)C(C)(C)c2ccccc21	20µM*	?
COc1ccccc1N1CCN(C(=O)c2cc3c(=O)n(Cc4ccco4)ccc3nc2C)CC1	?	-2.5%
Cc1cccc(Cn2cnc3c(oc4ccccc43)c2=O)c1	6.2%	-6.9%
CCCC(C(=O)NCc1ccccc1)N(C(=O)Cn1nnc(-c2cccs2)n1)c1ccc2c(c1)OCCO2 (stereo unspecified)	20µM*	0.8%
CCc1cccc(NC(=O)C(CC)n2nc(C)c3sc4ccccc4c3c2=O)c1 (stereo unspecified)	-4.4%	-6.6%
CCc1ccc(C(=O)COC(=O)C(CCSC)NC(=O)c2ccccc2)cc1 (stereo unspecified)	-11.9%	-3.4%
CC(=O)c1ccc(N2CCN(C(=O)c3cn(C)c(=O)c4c3c3ccccc3n4C)CC2)cc1	?	-27.3%
SMILES	Cruzain noTriton	Cruzain Triton
CCOC(=O)c1c(C)[nH]c(C(=O)COC(=O)CCC2CCCC2)c1C	15.8µM*	8.1%
CCOC(=O)c1cnc2c(C)c(Cl)ccc2c1Nc1ccc(N2CCOCC2)cc1	-4.8%	-1.1%
CCOC(=O)c1c(C)[nH]c(C(=O)COC(=O)CCS(=O)(=O)c2ccc(C)cc2)c1C	1.3%	?
O=[N+]([O-])c1cc(S(=O)(=O)c2ccc(N3CCCCC3)c([N+](=O)[O-])c2)ccc1N1CCCCC1	7.94µM*	-7.9%
FC(F)(F)c1ccc(Cl)c(N/N=C/c2ccc(N3CCOCC3)s2)c1	10µM*	-10.4%
Cc1ccc(S(=O)(=O)c2nc(-c3ccc(F)cc3)oc2SCC(=O)c2ccccc2)cc1	?	-1.0%
O=C(CCCCn1c(=O)c2ccccc2n(CC(=O)Nc2ccc(F)cc2F)c1=O)NCc1ccccc1Cl	2.0%	-2.2%
CCOC(=O)N1CCC(NC(=O)c2ccc3c(c2)N(Cc2ccccc2C)C(=O)c2ccccc2S3=O)CC1 (stereo unspecified)	?	0.5%
Cc1c(Cc2ccccc2)sc(/N=C/c2ccc3ccccc3c2)c1C(N)=O	6.31µM*	-4.2%
CC(=O)N1CCc2c(sc3c2c(=O)n(-c2ccccc2)c(=O)n3CC(=O)c2ccc(F)cc2)C1	-2.1%	-0.3%
COc1cc(/C=C2\SC(=S)N(Nc3ncc(C(F)(F)F)cc3Cl)C2=O)ccc1O	?	-9.3%

Screening data: PubChem, National Center for Advancing Translational Sciences (NCATS)
